Most compounds without a hit are left out; they make up all but 3.7% or so of the library.
PfHsp90 set2: reduces growth (ATP signal) of yeast expressing P. falciparum Hsp90; S. cerevisiae expressing PfHsp90, BacTiter-Glo ATP, 48 h; yeast lacking PDR1 and PDR3 efflux regulators; inhibition, % at 9.4 µM; 310,000 tested, 0.32% active; AID 504621;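 active = every replicate shows inhibition above about 80%, whatever the replicate mean, limit read from the data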;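 also: 0% = DMSO neutral controls and 100% = 20 µM radicicol positive controls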
NLRP3 yeast inh: blocks the NALP3 inflammasome reconstituted in yeast; 330,000 tested, 0.39% active; inhibition, % at 10 µM; Yeast reconstituted NLRP3/ASC/caspase-1, beta-gal luminescence, 24 h;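 active = inhibition of 50% or more; inactive = inhibition below 50%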;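 also: plate controls were induced DMSO wells for no effect and uninduced yeast grown without galactose for full effect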
tim10-1 inh: inhibits growth of tim10-1 mutant yeast. 330,000 tested, 2.2% active. AID 463190. inhibition, % at 20 µM. S. cerevisiae tim10-1 ts strain growth, BacTiter-Glo, 24 h;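 active = inhibition of at least 40%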;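 also: mutant grown at 25 °C; 0% = DMSO wells with yeast and 100% = wells holding no yeast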
TIM10 inh: TIM10 yeast growth inhibition; S. cerevisiae TIM10 strain growth, BacTiter-Glo luminescence, 24 h; inhibition, % at 10 µM; 330,000 tested, 1.4% active;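 active = inhibition of 40% or more at the single tested concentration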;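 also: wild-type TIM10 isogenic control strain grown at permissive 25 °C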
tim23-1 inh: inhibits growth of tim23-1 mutant yeast. inhibition, % at 20 µM. 330,000 tested, 1.3% active. S. cerevisiae tim23-1 growth, BacTiter-Glo luminescence, 24 h;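 active = growth inhibition of the mutant yeast at or above 50%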;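 also: temperature-sensitive mutant grown at 25 °C; plate controls were DMSO-treated mutant yeast for no effect and medium wells lacking yeast for full effect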
tim10-1 conf: confirmation of tim10-1 mutant yeast growth inhibitors; inhibition, % at 20 µM; S. cerevisiae tim10-1 ts strain growth, BacTiter-Glo, 24 h; AID 463213; shares compounds with tim10-1 inh; 7,400 tested, 56% active;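 active = inhibition of yeast growth at or above a set limit in either of two repeat tests at 20 µM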;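 also: tim10-1 mutant grown at permissive 25 °C to find synthetic lethal compounds; 0% = DMSO yeast wells and 100% = medium wells without yeast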
tim10 confirm: TIM10 yeast growth inhibition, confirmed. S. cerevisiae tim10 strain growth, BacTiter-Glo luminescence, 24 h. 4,600 tested, 63% active. AID 463215. shares compounds with TIM10 inh. inhibition, % at 10 µM;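 active = inhibition of yeast growth at or above a set limit in either of two replicates at 10 µM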;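 also: this counterscreen used the strain with wild-type TIM10; 0% = yeast with DMSO and 100% = medium wells lacking yeast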
tim23-1 conf: tim23-1 yeast growth inhibition, confirmed; inhibition, % at 20 µM; 4,400 tested, 83% active; shares compounds with tim23-1 inh; S. cerevisiae tim23-1 growth, BacTiter-Glo luminescence, 24 h;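 active = inhibition above about 39% in either of two replicate wells at 20 µM, limit read from the data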;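 also: temperature-sensitive tim23-1 mutant grown at 25 °C; 0% = DMSO wells with yeast and 100% = medium wells without yeast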
An asterisk follows results filed as active; / = no result given.

SMILES | PfHsp90 set2 | NLRP3 yeast inh | tim10-1 inh | TIM10 inh | tim23-1 inh | tim10-1 conf | tim23-1 conf | others
CCCCCOCC1CC(C/C(C)=N/NC(N)=S)C(=O)O1 (centres undefined) | 19.0 | 1.6 | 12.2 | 6.0 | 6.9 | / | /
O=C(Oc1c(Br)cc(C(=S)N2CCOCC2)cc1Br)c1ccc(Cl)cc1 | -41.0 | 12.6 | 31.0 | 35.1 | 26.9 | / | /
CCCNC(=O)Cn1c(=O)/c(=C/c2ccc(-c3ccc([N+](=O)[O-])cc3)o2)s/c1=C\C(=O)C(C)(C)C | -1.7 | / | / | / | / | / | /
CC(=O)c1c(C)[nH]c(C(=O)OCc2csc(CC(=O)Nc3ccccc3C)n2)c1C | 4.9 | 2.9 | 16.1 | 6.5 | 2.3 | / | /
O=CNc1ccc2c(c1)Cc1cccc(NC=O)c1-2 | -22.9 | / | / | / | / | / | /
COc1ccccc1-[n+]1c(C)cc(/C=C2\Sc3ccccc3N2C)cc1C | -26.3 | 37.5 | 57.5* | 74.6* | 70.1* | 76.9* | 71.8* | tim10 confirm=60.0*
O=C(NCC(c1cccs1)N1CCOCC1)c1cc(S(=O)(=O)N2CCOCC2)ccc1Cl (centres undefined) | 0.1 | / | / | / | / | / | /
CCCC(=O)c1ccc(N2CCN(C(=O)c3ccccc3Br)CC2)c(F)c1 | -12.8 | 20.2 | 46.3* | 27.7 | 52.5* | 37.8* | 47.0*
COc1ccc(-n2cnc3cc(NCc4cccs4)ccc32)cc1 | 14.7 | 18.1 | 40.2* | 34.1 | 58.4* | -1.2 | 40.5*
NC(=O)CSc1nnc(-c2ccccn2)n1Cc1ccco1 | 0.6 | 9.2 | 9.5 | 5.3 | -0.5 | / | /
CC(C)COC(=O)C(C#N)c1nc2ccccc2nc1N1CCN(Cc2ccccc2)CC1 (centres undefined) | -9.9 | 21.4 | 42.1* | 39.4 | 51.4* | 11.8 | 21.2
CCOC(=O)C1(C#N)Cc2ccccc2C1 | -19.9 | / | / | / | / | / | /
O=C(COc1cccc(NC(=O)c2ccco2)c1)c1ccc(F)cc1 | 39.2 | 22.2 | 41.9* | 47.2* | 55.1* | 32.2* | 70.9* | tim10 confirm=48.0*
CC(C)(C)c1cc(NCCCn2ccnc2)n2ncc(-c3ccccc3)c2n1 | 20.6 | -31.7 | 50.6* | 15.4 | 60.2* | 29.9* | 59.3*
Cc1ccc(C(=O)N2CCN(Cc3ccccc3)CC2)o1 | -24.6 | 16.4 | 0.4 | 11.6 | -2.1 | / | /
O=C1C2C(c3ccccc3)C=CC(c3ccccc3)C2C(=O)N1c1ccncc1 (centres undefined) | -25.0 | 18.5 | 41.5* | 13.6 | 53.5* | 35.6* | 48.8*
O=C(Nc1ccccc1N1CCCC1)c1ccc([N+](=O)[O-])o1 | -3.0 | 17.2 | 65.0* | 52.5* | 66.2* | 54.8* | 66.2* | tim10 confirm=44.7*
O=C1Nc2ccc(Cl)cc2/C1=C/C1CC=CCC1 (centres undefined) | 31.5 | -27.5 | 77.6* | 59.1* | 64.4* | 87.0* | 65.1* | tim10 confirm=19.2
CN(C)C(=O)c1ccc(NC(=O)COC(=O)C2=COCCO2)cc1 | -29.6 | 10.8 | -19.2 | 9.4 | 2.8 | / | /
Cc1ccc(/C=C2/Sc3ccc(C(=O)N4CCN(C)CC4)cc3NC2=O)cc1 | 19.5 | 11.6 | 25.2 | 14.1 | 28.1 | / | /
Nc1nc(-c2ccc3c(c2)OCCO3)cs1 | -8.0 | 25.0 | 4.4 | 20.1 | 4.9 | / | /
Cc1cc(C(=O)N/N=C/c2ccc([N+](=O)[O-])cc2)c2ccccc2n1 | -26.0 | -6.3 | 18.5 | -0.9 | 4.2 | / | /
COc1ccccc1NC(=O)c1cc(S(=O)(=O)N2CCCCCC2)ccc1F | -10.9 | 2.1 | 12.1 | 9.5 | 15.5 | / | /
Cc1ccc(-c2nnc(C)c(N3CCCC3)n2)cc1 | 19.9 | 38.4 | 42.2* | 28.8 | 54.4* | 25.1 | 68.7*
CCSC1=NCCN1C(=O)Cc1ccc(-c2ccccc2)cc1 | / | -2.6 | 77.5* | 76.5* | 66.9* | 75.8* | 35.6 | tim10 confirm=74.3*
NS(=O)(=O)c1ccc(CCNC(=O)CN2CCN(Cc3cccc(C(F)(F)F)c3)CC2)cc1 | -111.6 | 0.2 | -12.6 | 8.4 | -1.3 | / | /

Bioassay records: PubChem, several laboratories
